# Data: paper PMC7826789 (International Journal of Molecular Sciences, 2021)
# Key:
# Details in all cases: Compound Concentration (nM):1000
# AAK1 = tested on: AAK1
# [1] = tested on: ABL1(E255K)-phosphorylated
# [2] = tested on: ABL1(F317I)-nonphosphorylated
# [3] = tested on: ABL1(F317I)-phosphorylated
# [4] = tested on: ABL1(F317L)-nonphosphorylated
# [5] = tested on: ABL1(F317L)-phosphorylated
# [6] = tested on: ABL1(H396P)-nonphosphorylated
# [7] = tested on: ABL1(H396P)-phosphorylated
# [8] = tested on: ABL1(M351T)-phosphorylated
# [9] = tested on: ABL1(Q252H)-nonphosphorylated
# 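Note: KINOMEscan scanMAX binding as percent activity remaining versus control; lower means stronger binding.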
SMILES,Percent Control (AAK1) [%],Percent Control [1] [%],Percent Control [2] [%],Percent Control [3] [%],Percent Control [4] [%],Percent Control [5] [%],Percent Control [6] [%],Percent Control [7] [%],Percent Control [8] [%],Percent Control [9] [%]
NS(=O)(=O)c1ccc(N/N=C2\C(=O)Nc3ccc(-c4cnco4)cc32)cc1 [GW276655],14,63,69,59,75,74,58,83,92,85
CN(C)c1cc2c(Nc3ccc4c(cnn4Cc4ccccc4)c3)ncnc2cn1 [GW282974X],75,59,84,91,99,50,,63,100,48
COc1cc(/C=N/Nc2ncnc3[nH]ncc23)ccc1O [GW578748X],34,0.8,100,37,56,23,0,1.3,0,0
COc1cccc(-n2ncc3c(N/N=C/c4ccncc4)ncnc32)c1 [GW784752X],85,1.5,100,78,98,24,0,1.5,0,0
CC(C)COC(=O)c1ccc2c(c1)/C(=C/Nc1ccc(S(N)(=O)=O)cc1)C(=O)N2 [GW416981X],26,100,100,83,100,100,75,100,100,95
COc1cccc(-c2c[nH]c3c(N/N=C/c4ccncc4)ncnc23)c1 [GW814408X],69,0.7,100,66,61,19,0,0.2,0.3,0
COc1cc(C=NNc2ncnc3c2cnn3-c2ccccc2)ccc1O [GW513184X],91,15,92,92,100,91,4.7,26,25,8.4
Cl.c1ccc(Cc2nc3ccc(Nc4ncnc5ccccc45)cc3[nH]2)cc1 [GR269666A],100,100,100,88,100,92,86,100,100,98
COc1ccccc1-c1cc(/C=C2\C(=O)Nc3ncc(Br)cc32)cc(Br)c1O [GW442130X],87,83,100,100,100,100,48,85,100,94
Cl.O=C(Nc1ccc(Oc2ccc3[nH]c(NC(=O)c4ccccc4)nc3c2)cc1)Nc1cc(C(F)(F)F)ccc1F [GW709042A],100,83,43,76,26,80,9.9,67,62,8
Cl.O=C(Nc1ccc(Oc2ccc3[nH]c(NC(=O)c4ccco4)nc3c2)cc1)Nc1cc(C(F)(F)F)ccc1F [GW683134A],100,39,20,53,6.8,54,0.7,20,22,5.5
COc1ccc(COc2ccc(Cc3cnc(N)nc3N)cc2OC)cc1 [GW632580X],94,75,99,95,100,93,88,86,85,88
CN1CCN(C(=O)c2ccc(NC(=O)Nc3ccc(N(C)c4ccnc(Nc5ccc(CS(C)(=O)=O)cc5)n4)cc3)cc2)CC1.Cl [GW830263A],19,38,96,69,51,34,1.4,32,20,6.1
COc1cc2ncnc(Nc3ccc4c(cnn4Cc4ccccc4)c3)c2cc1OC.Cl [GW282449A],100,100,100,81,93,60,80,100,100,96
Nc1ncnc2occ(-c3ccc(NC(=O)Nc4cc(C(F)(F)F)ccc4F)cc3)c12 [GW770249X],96,78,67,61,7.8,54,2.9,72,45,0
NS(=O)(=O)c1ccc(Nc2ncc(-c3ccccc3)o2)cc1 [GW572399X],94,81,99,87,86,100,35,87,83,78
Cl.O=C(O[C@H]1CN[C@H](C#Cc2cc3ncnc(Nc4ccc5c(cnn5Cc5ccccc5)c4)c3s2)C1)N1CCOCC1 [GSK200398A],87,88,89,85,100,52,80,90,100,84
O=C(Nc1n[nH]c2nc(-c3ccc(O)cc3)c(Br)cc12)C1CC1 [SB-725317],79,26,100,80,100,100,1.9,28,33,7
NS(=O)(=O)c1ccc(N/N=C2\C(=O)Nc3ccc(Cl)cc32)cc1 [GW280670X],94,100,99,96,100,100,81,100,100,81
COc1ccc2c(-c3ccnc(Nc4cccc(OC(F)(F)F)c4)n3)cnn2n1 [GW810372X],69,100,100,100,100,100,87,100,97,98

SMILES,Percent Control (AAK1) [%],Percent Control [1] [%],Percent Control [2] [%],Percent Control [3] [%],Percent Control [4] [%],Percent Control [5] [%],Percent Control [6] [%],Percent Control [7] [%],Percent Control [8] [%],Percent Control [9] [%]
NS(=O)(=O)c1ccc(N/N=C2\C(=O)Nc3ccc(C(=O)NCc4ccncc4)cc32)cc1 [GW300657X],29,79,85,81,92,54,63,82,91,78
COc1ccc2[nH]c3c4[nH]c5ccc(OC)cc5c4c4c(c3c2c1)C(=O)NC4=O [GW296115X],53,64,87,73,84,75,34,65,68,28
O=C1Nc2ccc(C(=O)c3ccco3)cc2C1=Cc1cc(Cl)c(O)c(Cl)c1 [GW406108X],30,68,89,79,100,71,60,87,70,71
CCS(=O)(=O)c1ccc(OC)c(Nc2ncc(-c3cccc(F)c3)o2)c1 [GW621970X],100,6.7,98,51,47,5.4,1.1,9.3,6.6,4.5
COc1cc2ncn(-c3cc(O[C@H](C)c4ccccc4Cl)c(C(N)=O)s3)c2cc1OC [GSK237701A],29,81,100,86,92,71,20,78,56,46
C[C@@H](Oc1cc(-n2cnc3ccc(OC4CCN(C)CC4)cc32)sc1C(N)=O)c1ccccc1Cl [GSK579289A],62,44,52,87,100,78,43,56,80,46
CC1=C(C(=O)Nc2ccc3[nH]ncc3c2)C(c2ccc(Cl)c(Cl)c2)CC(=O)N1 (stereo not drawn) [GSK299115A],73,96,100,72,75,74,79,95,87,75
CC1=C(C(=O)Nc2ccc3[nH]ncc3c2)C(c2ccc3ccccc3c2)CC(=O)N1 (stereo not drawn) [GSK270822A],81,83,100,67,87,68,59,86,80,50
C/C(Nc1ccc(S(N)(=O)=O)cc1)=C1/C(=O)Nc2ccccc21 [GW335962X],67,82,88,83,100,89,72,91,82,76
CCn1c(-c2nonc2N)nc2c(C#CC(C)(C)O)nc(OCCNC)cc21.Cl [GSK949675],100,98,100,100,100,100,85,93,100,100
COc1cc(N2CCN(C(C)C)CC2)ccc1Nc1nc(Nc2ccc(F)cc2C(=O)NC[C@@H](O)CO)c2cc[nH]c2n1 [GSK1392956A],64,100,100,87,95,49,97,100,97,100
CN(C)CCNC(=O)Nc1ccc(N(C)c2ccnc(Nc3ccc(CS(C)(=O)=O)cc3)n2)cc1.Cl [GW830900A],20,82,93,84,91,84,38,82,73,47
CCS(=O)(=O)c1ccc(OC)c(Nc2ncc(-c3cccc(OC)c3)o2)c1 [GW580509X],100,5,90,40,45,6.2,1.4,7.9,6.5,6.8
Cl.O=S1CCN(Cc2ccc(-c3ccc4ncnc(Nc5ccc(OCc6ccccc6)c(F)c5)c4c3)o2)CC1 [GW576924A],100,100,100,96,100,70,99,100,100,100
NS(=O)(=O)c1ccc(N/N=C2\C(=O)Nc3ccc(C(=O)NCCc4c[nH]cn4)cc32)cc1 [GW300660X],100,100,100,77,98,100,93,100,100,99
COc1ccc2cc(-c3c(-c4ccncc4)nc(-c4ccc(S(C)(=O)=O)cc4C)n3C)ccc2c1 [SB-633825],83,80,100,65,83,74,58,78,81,63
COc1cc(C)c(N(C)C(=O)CN(C)C)cc1Nc1nc(Nc2cccc(F)c2C(N)=O)c2cc[nH]c2n1 [GSK2219385],94,95,55,97,100,56,51,99,100,62
CCc1ccc(Oc2nccc(-c3c(-c4ccc(F)cc4)ncn3C3CCNCC3)n2)cc1 [SB-242719],100,63,87,80,100,98,77,67,98,68
COC(=O)Nc1nc2ccc(Oc3ccc(NC(=O)Nc4cc(C(F)(F)F)ccc4F)cc3)cc2s1.Cl [GW693917A],100,28,4.5,36,3.6,14,0,15,12,0
Cc1cc(O)cc(C)c1/C=C/c1cncc(C(N)=O)c1 [GW435821X],100,6.8,90,32,37,9,4.9,14,15,7.9
